Structures are written as SMILES. The panel holds about 79,000 compounds, 15% with a hit somewhere; the sample as a whole holds those more often. A number with no mark means an inactive call. Activity calls are given as the source filed them. Cut-off read from the data, not from the text of the source: active = growth inhibition above about 70%; inactive = the rest.

This is an account of results in PubChem BioAssay (NCI).

Test [1] can be described thus: NCI Yeast Anticancer Drug Screen. Data for the rad50 strain (AID 155).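 Note: 0% = growth of vehicle-only cultures of the same strain.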 The following applies: S. cerevisiae rad50 strain growth inhibition, stronger effect = higher value. Summed up:
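Relative growth inhibition (compound vs vehicle) was measured in yeast with a defined repair-gene alteration.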

Test [2] in a line: NCI Yeast Anticancer Drug Screen. Data for the mec2-1 strain (AID 157). The conditions noted are these: S. cerevisiae mec2-1 strain, stronger effect = higher value. Summed up:
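Each compound was tested on mec2-1 yeast, a strain altered in DNA damage repair or cell cycle control. Growth inhibition is reported relative to vehicle.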

The nature of test [3]: NCI Yeast Anticancer Drug Screen. Data for the sgs1 mgt1 strain (AID 161).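 Note: 0% = growth of cultures given vehicle only.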 The conditions noted are these: S. cerevisiae sgs1 mgt1 strain, stronger effect = higher value. Put shortly: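 Genetically altered yeast, compound exposure, growth inhibition relative to vehicle.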
Test [4] in a line: NCI Yeast Anticancer Drug Screen. Data for the cln2 rad14 strain (AID 165).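 Note: 0% = growth equal to vehicle treated cultures.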 The conditions noted are these: S. cerevisiae cln2 rad14 strain, stronger effect = higher value. Put shortly: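 Test compounds were added to cln2 rad14 yeast cultures; inhibition of growth was then determined by comparison with vehicle treatment.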
The nature of test [5]: NCI Yeast Anticancer Drug Screen. Data for the bub3 strain (AID 167). The following applies: S. cerevisiae bub3 mutant strain, stronger effect = higher value. Put shortly: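 Screening used yeast with an engineered genetic alteration affecting cell cycle control. Compound-exposed cultures were compared with vehicle cultures, and reduced growth was taken as inhibition.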
The nature of test [6]: NCI Yeast Anticancer Drug Screen. Data for the mlh1 rad18 strain (AID 175). The conditions noted are these: S. cerevisiae mlh1 rad18 strain growth inhibition, stronger effect = higher value. Summed up:
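Inhibition values reflect reduced growth of mutant yeast versus vehicle-treated controls following compound exposure; the mutations affect DNA damage repair.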

The mark [7] stands for this setting: at 5.0 µM (retest, dose inferred, filed as 0.5).
Setting [8] is: at 50.0 µM (retest, dose inferred, filed as 5.0).

For the compound `Cc1ccc2c(c1)C(O)(c1ccccc1)C(c1ccccc1)C(c1ccccc1)O2` (stereo not given), the growth inhibition in test [1] (setting [7]) was 78% (active); in test [1] (setting [8]) it was 83% (active); in test [1] (at 50.0 µM), 93.9% (active); in test [2] (setting [7]), 56%; in test [2] (setting [8]), 92% (active); in test [2] (at 50.0 µM) it was 94.3% (active). The growth inhibition in test [3] (setting [7]) was 69%; in test [3] (setting [8]) it was 87% (active); in test [3] (at 50.0 µM), 93.7% (active); in test [4] (setting [7]), 59%; in test [4] (setting [8]), 62%; in test [4] (at 50.0 µM), 90.4% (active). The growth inhibition is 87% (active) in test [5] (setting [7]); 91% (active) in test [5] (setting [8]); 89.5% (active) in test [5] (at 50.0 µM); 66% in test [6] (setting [7]); 88% (active) in test [6] (setting [8]); 93.6% (active) in test [6] (at 50.0 µM).
In the case of `CC1=C/C(=C(/c2ccc(O)c(C)c2)c2ccccc2C(=O)O)C=CC1=O`, the growth inhibition in test [1] (setting [7]) was -13%; in test [1] (setting [8]) it was 99% (active); in test [1] (at 50.0 µM), 99% (active); in test [2] (setting [7]), -3%; in test [2] (setting [8]), 99% (active); in test [2] (at 50.0 µM) it was 99.5% (active). Further, the growth inhibition in test [3] (setting [7]) was -9%; in test [3] (setting [8]), 99% (active); in test [3] (at 50.0 µM), 99.1% (active); in test [4] (setting [7]), -28%; in test [4] (setting [8]) it was 98% (active); in test [4] (at 50.0 µM), 99.1% (active). In addition, the growth inhibition is -8% in test [5] (setting [7]); 99% (active) in test [5] (setting [8]); 99.2% (active) in test [5] (at 50.0 µM); 6% in test [6] (setting [7]); 99% (active) in test [6] (setting [8]); 99% (active) in test [6] (at 50.0 µM).
As for `COc1ccc2ccnc(Cc3ccc(OCc4ccccc4)c(OC)c3)c2c1`, the growth inhibition in test [1] (setting [7]) was 42%; in test [1] (setting [8]), 42%; in test [1] (at 50.0 µM) it was 89.5% (active); in test [2] (setting [7]) it was 27%; in test [2] (setting [8]) it was 27%; in test [2] (at 50.0 µM), 87.3% (active). For the same compound, the growth inhibition was 28% in test [3] (setting [7]); 28% in test [3] (setting [8]); 89.7% (active) in test [3] (at 50.0 µM); 12% in test [4] (setting [7]); 12% in test [4] (setting [8]); 87% (active) in test [4] (at 50.0 µM). The growth inhibition was 28% in test [5] (setting [7]); 28% in test [5] (setting [8]); 86.5% (active) in test [5] (at 50.0 µM); 29% in test [6] (setting [7]); 29% in test [6] (setting [8]); 86% (active) in test [6] (at 50.0 µM).
Turning to `C=C1C(=O)OC2C(C)C3C=CC(=O)[C@@]3(C)C(OC(=O)/C(C)=C/C)C1[C@@H]2OC(C)=O` (stereo not given in full), the growth inhibition in test [1] (setting [7]) was 3%; in test [1] (setting [8]), 91% (active); in test [1] (at 50.0 µM), 80.2% (active); in test [2] (setting [7]), 16%; in test [2] (setting [8]) it was 95% (active); in test [2] (at 50.0 µM), 88.5% (active). Moreover, the growth inhibition in test [3] (setting [7]) is 13%; in test [3] (setting [8]), 92% (active); in test [3] (at 50.0 µM), 87.8% (active); in test [4] (setting [7]), 11%; in test [4] (setting [8]), 81% (active); in test [4] (at 50.0 µM), 79.3% (active). Besides, the growth inhibition in test [5] (setting [7]) is 4%; in test [5] (setting [8]) it was 93% (active); in test [5] (at 50.0 µM), 89.5% (active); in test [6] (setting [7]) it was 16%; in test [6] (setting [8]), 94% (active); in test [6] (at 50.0 µM), 87% (active).
Consider `Oc1c(Cl)cc(Cl)cc1C=NCCSc1ccc(Cl)cc1`, for which the growth inhibition was 33% in test [1] (setting [7]); 99% (active) in test [1] (setting [8]); 92.2% (active) in test [1] (at 50.0 µM); 30% in test [2] (setting [7]); 99% (active) in test [2] (setting [8]); 93.8% (active) in test [2] (at 50.0 µM). Moreover, the growth inhibition in test [3] (setting [7]) is 27%; in test [3] (setting [8]) it was 99% (active); in test [3] (at 50.0 µM), 94.8% (active); in test [4] (setting [7]), 23%; in test [4] (setting [8]) it was 99% (active); in test [4] (at 50.0 µM), 93.2% (active). Moreover, the growth inhibition in test [5] (setting [7]) is 45%; in test [5] (setting [8]), 99% (active); in test [5] (at 50.0 µM) it was 93.9% (active); in test [6] (setting [7]) it was 49%; in test [6] (setting [8]) it was 99% (active); in test [6] (at 50.0 µM) it was 92.7% (active).
With `Cn1sc2ccccc2c1=S`, the growth inhibition in test [1] (setting [7]) was -112%; in test [1] (setting [8]) it was 98% (active); in test [1] (at 50.0 µM) it was 99.6% (active); in test [2] (setting [7]), -39%; in test [2] (setting [8]), 99% (active); in test [2] (at 50.0 µM) it was 99.8% (active). Besides, the growth inhibition in test [3] (setting [7]) is -47%; in test [3] (setting [8]) it was 99% (active); in test [3] (at 50.0 µM), 99.7% (active); in test [4] (setting [7]), -78%; in test [4] (setting [8]), 98% (active); in test [4] (at 50.0 µM) it was 99.5% (active). Also, the growth inhibition was -49% in test [5] (setting [7]); 98% (active) in test [5] (setting [8]); 99.5% (active) in test [5] (at 50.0 µM); -95% in test [6] (setting [7]); 98% (active) in test [6] (setting [8]); 99.7% (active) in test [6] (at 50.0 µM).
In the case of `CC(=O)OCC1CC2OC2CC1C` (stereo not given), the growth inhibition in test [1] (setting [7]) was 1%; in test [1] (setting [8]), 2%; in test [1] (at 50.0 µM), 70.1% (active); in test [2] (setting [7]), 6%; in test [2] (setting [8]), -5%; in test [2] (at 50.0 µM) it was 50.1%. In addition, the growth inhibition in test [3] (setting [7]) is 15%; in test [3] (setting [8]), 7%; in test [3] (at 50.0 µM), 70.4% (active); in test [4] (setting [7]), 34%; in test [4] (setting [8]), 9%; in test [4] (at 50.0 µM), 68.1%. The growth inhibition in test [5] (setting [7]) is 27%; in test [5] (setting [8]), 19%; in test [5] (at 50.0 µM), 75% (active); in test [6] (setting [7]), -12%; in test [6] (setting [8]) it was -26%; in test [6] (at 50.0 µM) it was 63%.
As for `Nc1ncnc2nc(SCCO)[nH]c12`, the growth inhibition in test [1] (setting [7]) was -1%; in test [1] (setting [8]) it was -2%; in test [1] (at 50.0 µM), 9.4%; in test [2] (setting [7]) it was 4%; in test [2] (setting [8]) it was 0%; in test [2] (at 50.0 µM), -4.9%. The growth inhibition was -1% in test [3] (setting [7]); -4% in test [3] (setting [8]); 12.9% in test [3] (at 50.0 µM); 0% in test [4] (setting [7]); -5% in test [4] (setting [8]); 31.4% in test [4] (at 50.0 µM). Further, the growth inhibition in test [5] (setting [7]) was 3%; in test [5] (setting [8]), -2%; in test [5] (at 50.0 µM) it was 9.15%; in test [6] (setting [7]) it was -2%; in test [6] (setting [8]) it was -3%; in test [6] (at 50.0 µM) it was 39.1%.
`CCCCCCCCCCCOc1cccc(N2C(N)=NC(N)=NC2(C)C)c1`: the growth inhibition was 99% (active) in test [1] (setting [7]); 91% (active) in test [1] (setting [8]); 98.8% (active) in test [1] (at 50.0 µM); 99% (active) in test [2] (setting [7]); 96% (active) in test [2] (setting [8]); 99.5% (active) in test [2] (at 50.0 µM). Moreover, the growth inhibition in test [3] (setting [7]) was 99% (active); in test [3] (setting [8]), 96% (active); in test [3] (at 50.0 µM) it was 98.6% (active); in test [4] (setting [7]), 98% (active); in test [4] (setting [8]), 90% (active); in test [4] (at 50.0 µM), 58.5%. In addition, the growth inhibition in test [5] (setting [7]) is 98% (active); in test [5] (setting [8]), 96% (active); in test [5] (at 50.0 µM), 99.1% (active); in test [6] (setting [7]), 99% (active); in test [6] (setting [8]) it was 95% (active); in test [6] (at 50.0 µM) it was 98.7% (active).
On to `C=CCCCCCCCCC(=O)OCC=C`, for which the growth inhibition was 0% in test [1] (setting [7]); 4% in test [1] (setting [8]); -2.1% in test [1] (at 50.0 µM); 6% in test [2] (setting [7]); 3% in test [2] (setting [8]); -18.1% in test [2] (at 50.0 µM). For the same compound, the growth inhibition was 4% in test [3] (setting [7]); 9% in test [3] (setting [8]); 16.4% in test [3] (at 50.0 µM); 0% in test [4] (setting [7]); 0% in test [4] (setting [8]); 26.6% in test [4] (at 50.0 µM). The growth inhibition in test [5] (setting [7]) was -3%; in test [5] (setting [8]), -4%; in test [5] (at 50.0 µM), 10.9%; in test [6] (setting [7]) it was -2%; in test [6] (setting [8]), -1%; in test [6] (at 50.0 µM) it was 9.2%.
